Results from PubChem BioAssay (NCI).
Compounds without any hit were thinned out: in the full panel of roughly 83,000, 20% have a hit.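 Growth was measured after 48 h exposure to one concentration of compound in 96-well plates. Values under 10 count as active.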 The source made the active and inactive calls.

These compounds were tested on SK-MEL-2 melanoma (assay: NCI-60 one-dose screen, 48 h (100 = growth as untreated, 0 = no growth, -100 = all killed)). Conditions: 10 µM.
COc1ccc(-c2csc(NC(=O)c3ccc(Cc4n[nH]c(=O)c5cccnc45)cc3)n2)cc1 was tested, and the growth was 110% (inactive).
COc1ccccc1/C=N\N/C(N)=N\N=C\c1ccccc1OC was tested, and the growth was 21.4% (inactive).
For O=c1cn[nH]c2ccc(Br)cc12, the growth was 103% (inactive).
In the case of OCCn1cccn1, the growth was 118% (inactive).
NS(=O)(=O)c1ccc(N2N=C(c3ccccc3)CCC2=O)cc1 was tested, and the growth was 107% (inactive).
COc1ccccc1N1CCCSC1=Nc1ccccc1 was tested, and the growth was 121% (inactive).
For CC(C)N(CCOc1cccc(-c2nc3sccn3c2-c2ccnc(S(C)(=O)=O)n2)c1)C(C)C, the growth was 109% (inactive).
In the case of O=C(CCC(C(=O)c1ccccc1)c1ccccc1)c1ccccc1 (stereo not given), the growth was 45.4% (inactive).
CCOC(=O)CSc1nc(-c2cc(OC)ccc2OC)cc(-c2ccc(OC)cc2)c1C#N was tested, and the growth was 84.3% (inactive).
With COc1cccc(C2C(C#N)=C(N)Oc3cc(N)ccc32)c1 (stereo not given) the growth was 24.5% (inactive).
With CN(C)CCOc1cccc(-c2nc3sccn3c2-c2ccnc(S(C)(=O)=O)n2)c1 the growth was 117% (inactive).
With CCN(CC)CCCC(C)Nc1c2ccc(Cl)cc2nc2ccc(OC)cc12 (stereo not given) the growth was 57.6% (inactive).
For CC(C1=C(CN(C(=O)Cc2cn(-c3ccccc3)nc2-c2ccc(Cl)cc2)C(C)C)Cc2ccccc21)c1ccccn1 (stereo not given), the growth was 53% (inactive).
CNS(=O)(=O)Oc1ccc(-c2ccc3occc3c2)cc1 was tested, and the growth was 108% (inactive).
For O=C1c2ccccc2C(=O)N1CCCCNc1ccccc1, the growth was 121% (inactive).
Cc1ccc(S(=O)(=O)N(C)CCCCCC(=O)O)cc1 was tested, and the growth was 99.9% (inactive).
CCN(CC)CCNc1ccc(C)c2sc3cc(Cl)ccc3c(=O)c12 was tested, and the growth was 36.5% (inactive).
In the case of O=C(/C=C/c1cccc(B(O)O)c1)c1cccc(B(O)O)c1, the growth was 44.8% (inactive).
With Cc1ccc(NC(=S)NNC(=S)Nc2ccc(C)cc2)cc1 the growth was 66.1% (inactive).
With C[C@@H](C[C@H](CCO)c1ccccc1)c1ccc2ccccc2c1 the growth was -0.232% (active).
CCN(CC)CCN1c2nc3ccccc3cc2Sc2cc3ccccc3nc21 was tested, and the growth was -35.9% (active).
With CN(C)c1ccc(/C=N/NC(=O)c2ccccc2Nc2cccc(C(F)(F)F)c2)cc1 the growth was 62.3% (inactive).
For CS(=O)(=O)c1nccc(-c2c(-c3cccc(OCCN4CCOCC4)c3)nc3sccn23)n1, the growth was 102% (inactive).
O=C(CCCSc1nc(-c2ccccc2)cc(-c2ccc(Cl)cc2)n1)NO was tested, and the growth was 16.4% (inactive).
With CC(=O)COc1ccc(Cl)cc1Cl the growth was 113% (inactive).
CN1CCc2c(sc3nc4n(-c5ccc(Cl)cc5)c(=O)[nH]n4c(=O)c23)C1 was tested, and the growth was 96.5% (inactive).
For Cc1ccc(C2NC(=S)N3C(c4ccc(C)cc4)NC(=S)N23)cc1 (stereo not given), the growth was -32.9% (active).
In the case of COCCn1cc(-c2nc(-c3cccnc3)cs2)c2cc(F)ccc21, the growth was 106% (inactive).
Nc1nc(N)c(N)c(Nc2ccc(CCO)cc2)n1 was tested, and the growth was 118% (inactive).
In the case of CN(C)CCCSc1ccccc1NC1=C(Cl)C(=O)C(Nc2ccccc2SCCCN(C)C)=C(Cl)C1=O, the growth was 43.8% (inactive).
For CCOC(=O)c1cc(C(=O)c2cc(OC)c(OC)c(OC)c2)n2c1ccc1c3cccnc3ccc12, the growth was 40.6% (inactive).
NC1=NC(c2ccccc2)C2=C(N1)/C(=C/c1ccccc1)CCC2 (stereo not given) was tested, and the growth was 87.1% (inactive).
For CCn1cc(C(=O)O)c(=O)c2cc(F)c(N3CCNCC3)cc21, the growth was 113% (inactive).
In the case of COC1=CC(=O)OC(c2ccc(OC)cc2)C1 (stereo not given), the growth was 98.9% (inactive).
For Cc1ccc(C(=O)/C=C/c2ccccc2)s1, the growth was 102% (inactive).
For CCCCC/C=C/C/C=C/CCCCCCCC1=NC(C)(C)CN1C(C)C, the growth was 84.6% (inactive).
CCOC(=O)c1cc(C(=O)c2ccc(F)cc2F)n2ccccc12 was tested, and the growth was 91.2% (inactive).
CC1=CC2C(C(O)CC3(C)C2CC(C)C32OCOC23COCO3)C2(C)C/C(=C/O)C(=O)C=C12 (stereo not given) was tested, and the growth was 76.1% (inactive).
With Cc1ccc(C)c(COc2cc(NC(=O)c3ccc4c(c3)OCO4)ccc2N(C)S(C)(=O)=O)c1 the growth was 37.6% (inactive).
For O=C(/C=C/C=C/c1c(C2CC2)nc2ccccc2c1-c1ccc(F)cc1)c1cccs1, the growth was -76.5% (active).

The compounds below were run on EKVX NSCLC in the same assay as above. Conditions: 10 µM.
With COc1ccc(-c2csc(NC(=O)c3ccc(Cc4n[nH]c(=O)c5cccnc45)cc3)n2)cc1 the growth was 66.6% (inactive).
With COc1ccccc1/C=N\N/C(N)=N\N=C\c1ccccc1OC the growth was 26.1% (inactive).
In the case of O=c1cn[nH]c2ccc(Br)cc12, the growth was 108% (inactive).
OCCn1cccn1 was tested, and the growth was 105% (inactive).
NS(=O)(=O)c1ccc(N2N=C(c3ccccc3)CCC2=O)cc1 was tested, and the growth was 130% (inactive).
In the case of COc1ccccc1N1CCCSC1=Nc1ccccc1, the growth was 110% (inactive).
CC(C)N(CCOc1cccc(-c2nc3sccn3c2-c2ccnc(S(C)(=O)=O)n2)c1)C(C)C was tested, and the growth was 101% (inactive).
With O=C(CCC(C(=O)c1ccccc1)c1ccccc1)c1ccccc1 (stereo not given) the growth was 76.2% (inactive).
In the case of CCOC(=O)CSc1nc(-c2cc(OC)ccc2OC)cc(-c2ccc(OC)cc2)c1C#N, the growth was 74.1% (inactive).
In the case of COc1cccc(C2C(C#N)=C(N)Oc3cc(N)ccc32)c1 (stereo not given), the growth was 55.7% (inactive).
CN(C)CCOc1cccc(-c2nc3sccn3c2-c2ccnc(S(C)(=O)=O)n2)c1 was tested, and the growth was 99.5% (inactive).
In the case of CCN(CC)CCCC(C)Nc1c2ccc(Cl)cc2nc2ccc(OC)cc12 (stereo not given), the growth was 49% (inactive).
For CC(C1=C(CN(C(=O)Cc2cn(-c3ccccc3)nc2-c2ccc(Cl)cc2)C(C)C)Cc2ccccc21)c1ccccn1 (stereo not given), the growth was 41% (inactive).
In the case of CNS(=O)(=O)Oc1ccc(-c2ccc3occc3c2)cc1, the growth was 38.6% (inactive).
With O=C1c2ccccc2C(=O)N1CCCCNc1ccccc1 the growth was 127% (inactive).
In the case of Cc1ccc(S(=O)(=O)N(C)CCCCCC(=O)O)cc1, the growth was 95.9% (inactive).
CCN(CC)CCNc1ccc(C)c2sc3cc(Cl)ccc3c(=O)c12 was tested, and the growth was 71.3% (inactive).
O=C(/C=C/c1cccc(B(O)O)c1)c1cccc(B(O)O)c1 was tested, and the growth was 56.3% (inactive).
With Cc1ccc(NC(=S)NNC(=S)Nc2ccc(C)cc2)cc1 the growth was 92.7% (inactive).
C[C@@H](C[C@H](CCO)c1ccccc1)c1ccc2ccccc2c1 was tested, and the growth was -44% (active).
For CCN(CC)CCN1c2nc3ccccc3cc2Sc2cc3ccccc3nc21, the growth was -3.38% (active).
With CN(C)c1ccc(/C=N/NC(=O)c2ccccc2Nc2cccc(C(F)(F)F)c2)cc1 the growth was 82.2% (inactive).
In the case of CS(=O)(=O)c1nccc(-c2c(-c3cccc(OCCN4CCOCC4)c3)nc3sccn23)n1, the growth was 101% (inactive).
O=C(CCCSc1nc(-c2ccccc2)cc(-c2ccc(Cl)cc2)n1)NO was tested, and the growth was -10.5% (active).
In the case of CC(=O)COc1ccc(Cl)cc1Cl, the growth was 93% (inactive).
With CN1CCc2c(sc3nc4n(-c5ccc(Cl)cc5)c(=O)[nH]n4c(=O)c23)C1 the growth was 101% (inactive).
With Cc1ccc(C2NC(=S)N3C(c4ccc(C)cc4)NC(=S)N23)cc1 (stereo not given) the growth was 43.1% (inactive).
For COCCn1cc(-c2nc(-c3cccnc3)cs2)c2cc(F)ccc21, the growth was 90.8% (inactive).
In the case of Nc1nc(N)c(N)c(Nc2ccc(CCO)cc2)n1, the growth was 91.9% (inactive).
With CN(C)CCCSc1ccccc1NC1=C(Cl)C(=O)C(Nc2ccccc2SCCCN(C)C)=C(Cl)C1=O the growth was 67.5% (inactive).
In the case of CCOC(=O)c1cc(C(=O)c2cc(OC)c(OC)c(OC)c2)n2c1ccc1c3cccnc3ccc12, the growth was 93.3% (inactive).
In the case of NC1=NC(c2ccccc2)C2=C(N1)/C(=C/c1ccccc1)CCC2 (stereo not given), the growth was 95% (inactive).
With CCn1cc(C(=O)O)c(=O)c2cc(F)c(N3CCNCC3)cc21 the growth was 102% (inactive).
COC1=CC(=O)OC(c2ccc(OC)cc2)C1 (stereo not given) was tested, and the growth was 96.1% (inactive).
For Cc1ccc(C(=O)/C=C/c2ccccc2)s1, the growth was 82.3% (inactive).
In the case of CCCCC/C=C/C/C=C/CCCCCCCC1=NC(C)(C)CN1C(C)C, the growth was 51.9% (inactive).
In the case of CCOC(=O)c1cc(C(=O)c2ccc(F)cc2F)n2ccccc12, the growth was 99.7% (inactive).
CC1=CC2C(C(O)CC3(C)C2CC(C)C32OCOC23COCO3)C2(C)C/C(=C/O)C(=O)C=C12 (stereo not given) was tested, and the growth was 48.8% (inactive).
Cc1ccc(C)c(COc2cc(NC(=O)c3ccc4c(c3)OCO4)ccc2N(C)S(C)(=O)=O)c1 was tested, and the growth was 29.6% (inactive).
O=C(/C=C/C=C/c1c(C2CC2)nc2ccccc2c1-c1ccc(F)cc1)c1cccs1 was tested, and the growth was 49.3% (inactive).
